High-throughput results (PubChem BioAssay)
DT40 TDP1 no CPT – qHTS for Inhibitors of human tyrosyl-DNA phosphodiesterase 1 (TDP1): qHTS in cells in absence of CPT; AID 686978, 2013; Potency, µM (top dose mostly 46.2 µM), most hits filed as inhibitors; DT40 Tdp1-/- hTDP1 cells, no CPT, ATP luminescence, 48 h; hit rate 15% among 420,000; further: nearly all actives have a fitted effect of over 55% in size
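Camptothecin absent (DMSO only). Human TDP1-complemented DT40 knockout cells, 400 cells/well, 37 °C for minimum 48 hr; ATP measured via CellTiter-Glo, 30 min dark incubation, luminescence.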
ELG1 DNA repair – ELG1-dependent DNA repair inhibition; HEK293T ELG1-luciferase reporter, luminescence, 16 h; DNA damage induced by 5-fluorouridine; Potency, µM (series often up to 46.1 µM), hits mostly inhibitors; hit rate 2.3% among 330,000; AID 504467; further: nearly all actives have a fitted effect of over 55% in size
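Step one: seed 2,000 cells per well. Step two: pin-transfer compound or DMSO alongside 5-fluorouridine. Step three: incubate 16 hr, 37 °C, 5% CO2. Step four: add ONE-Glo, wait 30 min, read luminescence.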
HT1080NT lethal – kills 2HG-producing HT-1080-NT fibrosarcoma cells; Potency, µM (highest dose often 46.1 µM), most hits filed as cytotoxic; HT-1080-NT fibrosarcoma viability, CellTiter-Glo ATP luminescence, 48 h; AID 686970; hit rate 1.6% among 360,000;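 further: NT is the 2HG producing partner of a matched IDH1 knockdown line; nearly all actives have a fitted effect of over 55% in size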
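Compounds were tested in concentration-response format on HT-1080-NT cells for 48 hours at 37 degrees C. Cell viability came from CellTiter-Glo luminescence; curves were classified by r2, response magnitude and activity.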
TDP1 cell CPT – DT40-hTDP1 cell growth loss with CPT; hit rate 12% among 420,000; Potency, µM (series often up to 46.2 µM), usual class: inhibitors; AID 686979; chicken DT40 Tdp1-/-;hTDP1 cells + 20 nM CPT, ATP luminescence, 48 h; further: nearly all actives have a fitted effect of over 55% in size
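Chicken DT40 Tdp1-/- cells complemented with human TDP1, 400 cells/well, exposed to compounds plus 20 nM camptothecin for at least 48 h at 37 C; viability read as ATP content by CellTiter-Glo luminescence.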
IL1B secr inh – blocks inflammasome-driven IL-1 beta release. AID 743279. activity change, % at 57.5 µM. THP-1 LPS/ATP IL-1B secretion, AlphaLISA, 16 h; active compounds read low. hit rate 4.7% among 360,000; in the data active means activity change below about -50%; inconclusive means mostly about -30% to -49%
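THP-1 cells pretreated 1 hr with compounds (up to 57.5 uM final), then stimulated with LPS (250 ng/mL final) plus ATP (1.25 mM final); secreted IL-1B measured by AlphaLISA after 16 hr, decreased signal indicating inhibition.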
HT1080 IDH1KD tx – kills HT-1080 cells with IDH1 knockdown; HT-1080 IDH1 knockdown viability, ATP luminescence, 48 h; Potency, µM (series often up to 46.1 µM), hits mostly cytotoxic; hit rate 2% among 360,000; AID 686971
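Luminescent ATP read-out (CellTiter-Glo, 10 min at room temperature) after 48 h compound exposure at 37 °C gave viability of IDH1-knockdown HT-1080 cells. Activity was normalised to DMSO and cell-free wells, then fitted as concentration-response curves.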
Of the large screens only hits and unclear results are named; the others gave an inactive call. An excerpt weighted towards active compounds, which were near 19% of everything screened. Unless noted, the call rests on the fitted dose curve; in most records, active means well fitted curve in the direction sought with a large enough effect; inconclusive means small, poorly fitted or top-dose-only effect, or another doubt; inactive means no such curve, though single readings can be large; an effect the other way counts as inactive or inconclusive.

COc1cc(-c2coc3c(C(=O)Nc4ccc(C(C)C)cc4)cccc23)ccc1O	DT40 TDP1 no CPT 21µM, HT1080NT lethal inconclusive, TDP1 cell CPT inconclusive, HT1080 IDH1KD tx 21µM (no result: ELG1 DNA repair)
CC(=O)C1=C(c2ccc(Cl)c(Cl)c2)N(C(C)=O)n2cnnc2S1	DT40 TDP1 no CPT 2.9µM, TDP1 cell CPT 2.6µM (no result: ELG1 DNA repair, HT1080NT lethal, IL1B secr inh, HT1080 IDH1KD tx)
O=C(Cn1c(=O)[nH]c2ccccc2c1=O)N1CCN(c2cccc(Cl)c2)CC1	none
COc1cccc(-c2ccc(O)c(CNCc3cccc4ccccc34)c2)n1	none (no result: ELG1 DNA repair, HT1080NT lethal, IL1B secr inh, HT1080 IDH1KD tx)
C=CCCC(=O)Nc1nc(C)c(-c2csc(Nc3cccc(OC)c3)n2)s1	DT40 TDP1 no CPT 16µM, ELG1 DNA repair 15µM, TDP1 cell CPT 16µM
O=c1[nH]c2ccccc2nc1/C=C/c1ccc(Cl)cc1	DT40 TDP1 no CPT 23µM, ELG1 DNA repair inconclusive, TDP1 cell CPT 13µM
CCC(C)C(=O)Nc1ccc([N+](=O)[O-])cc1OC (configuration not stated)	none
O=C(NCc1ccncc1)c1ccc(N2CCCC2)c([N+](=O)[O-])c1	DT40 TDP1 no CPT 18µM, TDP1 cell CPT inconclusive
CC(OC(=O)CNC(=O)c1sc2ccccc2c1Cl)C(=O)NC1(C#N)CCCCC1 (configuration not stated)	none
O=C(NNC1=Nc2ccccc2SC1)c1ccc(F)cc1	DT40 TDP1 no CPT 23µM, ELG1 DNA repair 9.2µM, TDP1 cell CPT inconclusive, HT1080 IDH1KD tx inconclusive
CC(C)CCOC(=O)C1C(c2ccccc2)C(C(=O)O)C1c1ccccc1 (configuration not stated)	HT1080NT lethal 7.31µM, HT1080 IDH1KD tx 3.66µM
CCN=C(Nc1ccc2c(c1)OCO2)SC1CC(=O)N(c2ccc(OC)cc2)C1=O (configuration not stated)	ELG1 DNA repair 16µM, TDP1 cell CPT inconclusive
c1csc(CNc2nc(NCC3CCCCC3)c3sccc3n2)c1	DT40 TDP1 no CPT 9.2µM, HT1080NT lethal inconclusive, TDP1 cell CPT 5.8µM, IL1B secr inh inconclusive, HT1080 IDH1KD tx inconclusive (no result: ELG1 DNA repair)
CC1Cc2ccccc2N1C(=O)CCS(=O)(=O)c1ccc2c(c1)NC(=O)CS2 (configuration not stated)	DT40 TDP1 no CPT inconclusive, TDP1 cell CPT 23µM
COc1ccccc1CNC(=O)CN1C(=O)CSc2ccc(S(=O)(=O)N(C)C)cc21	TDP1 cell CPT inconclusive (no result: ELG1 DNA repair, HT1080NT lethal, IL1B secr inh, HT1080 IDH1KD tx)
Cc1cc(C)n(-c2nc(Nc3ccccc3)nc(-n3nc(C)cc3C)n2)n1	none
C=CCNC(=O)c1onc(CSc2ccc(Cl)cc2)c1C(=O)NCC=C	DT40 TDP1 no CPT 16.4µM, TDP1 cell CPT inconclusive
CCOC(=O)C1CCN(C(=O)COC(=O)/C=C/c2cccc(OC)c2OC)CC1	none
CC(=O)Nc1cccc(NC(=O)Cn2cnc3c2c(=O)n(C)c(=O)n3C)c1	none (no result: ELG1 DNA repair, HT1080NT lethal, IL1B secr inh, HT1080 IDH1KD tx)
CN1CCN(c2nc3ccccc3nc2C(C#N)C(=O)OC2CCCCC2)CC1 (configuration not stated)	DT40 TDP1 no CPT inconclusive, ELG1 DNA repair inconclusive, TDP1 cell CPT 29.1µM, IL1B secr inh inconclusive
O=C1N/C(=N\N=C\c2cccs2)SC1Cc1cccc(Cl)c1 (configuration not stated)	DT40 TDP1 no CPT 10µM, HT1080NT lethal inconclusive, TDP1 cell CPT 12µM, HT1080 IDH1KD tx inconclusive
Cc1ccc[n+](CC(=O)Nc2ccc(C)c(C)c2)c1	TDP1 cell CPT inconclusive
Cc1ccc(-c2csc(NC(=O)c3ccc([N+](=O)[O-])o3)n2)cc1	DT40 TDP1 no CPT inconclusive, TDP1 cell CPT inconclusive, IL1B secr inh -106
C#CCOc1nc(C)cc(C)c1S(=O)(=O)c1ccccc1C	IL1B secr inh -55.9
c1ccc2c(C[C@@H]3CNCCN3CC3CCCCC3)cccc2c1	DT40 TDP1 no CPT 16µM, TDP1 cell CPT 15µM, IL1B secr inh -58
